Measured values as given in PMC4336329 (PLoS ONE, 2015).
Hit rate of the full screen: of about 310,000 compounds, about 14,000 (4.5%) showed an effect of 50% or more. Effects have a minus sign here. For the sample, strong results were picked, then their nearest neighbours and some compounds at random.

molecular target: human ether-à-go-go-related gene (hERG) potassium channel (human, UniProt Q12809); assay: primary screen, population patch clamp on CHO cells stably expressing hERG; higher = less effect of the substance
Sequence (Q12809 whole entry, looked up): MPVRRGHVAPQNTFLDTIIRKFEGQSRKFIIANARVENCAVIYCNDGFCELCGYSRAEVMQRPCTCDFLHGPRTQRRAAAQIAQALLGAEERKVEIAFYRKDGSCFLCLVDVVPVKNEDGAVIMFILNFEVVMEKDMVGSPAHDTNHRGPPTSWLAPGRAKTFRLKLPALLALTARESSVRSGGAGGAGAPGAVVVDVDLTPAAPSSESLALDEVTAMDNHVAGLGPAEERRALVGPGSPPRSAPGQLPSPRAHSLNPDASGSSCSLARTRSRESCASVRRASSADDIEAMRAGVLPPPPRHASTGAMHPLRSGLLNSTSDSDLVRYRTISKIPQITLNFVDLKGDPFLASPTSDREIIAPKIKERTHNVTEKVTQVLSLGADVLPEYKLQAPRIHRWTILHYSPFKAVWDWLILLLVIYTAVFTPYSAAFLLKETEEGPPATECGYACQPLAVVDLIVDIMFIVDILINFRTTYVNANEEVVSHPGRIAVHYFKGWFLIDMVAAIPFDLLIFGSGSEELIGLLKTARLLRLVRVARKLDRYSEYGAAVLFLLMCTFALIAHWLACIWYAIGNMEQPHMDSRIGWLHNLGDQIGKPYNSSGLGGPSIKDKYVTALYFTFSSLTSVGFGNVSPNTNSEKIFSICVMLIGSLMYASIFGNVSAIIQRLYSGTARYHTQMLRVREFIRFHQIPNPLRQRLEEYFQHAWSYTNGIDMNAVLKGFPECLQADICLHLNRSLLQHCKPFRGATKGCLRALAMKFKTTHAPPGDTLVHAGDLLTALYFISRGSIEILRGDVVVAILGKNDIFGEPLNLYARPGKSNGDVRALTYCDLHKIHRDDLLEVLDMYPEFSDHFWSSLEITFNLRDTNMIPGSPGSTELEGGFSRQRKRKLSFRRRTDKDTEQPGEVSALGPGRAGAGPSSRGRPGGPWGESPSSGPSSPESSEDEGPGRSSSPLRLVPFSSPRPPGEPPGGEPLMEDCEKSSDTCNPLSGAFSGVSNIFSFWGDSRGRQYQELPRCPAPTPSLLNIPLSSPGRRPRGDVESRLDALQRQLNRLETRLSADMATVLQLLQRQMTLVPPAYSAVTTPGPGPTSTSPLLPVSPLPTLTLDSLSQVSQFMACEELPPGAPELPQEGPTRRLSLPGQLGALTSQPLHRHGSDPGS
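Also: peak tail current of the secondary pulse compared with the same well before compound.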

Compound	hERG current change (%, negative = inhibition) at 10uM
O=C(O)Cn1c(SCCOc2ccccc2)nc2ccccc21	0.876%
CC(=O)Oc1ccc2nc(-c3ccc(Br)o3)oc(=O)c2c1	21.5%
CC(C)(C)CC(C)(C)NC(=O)c1ccc2snnc2c1	-13.6%
O=C(NC(=S)Nc1ccc(CN2CCOCC2)cc1)c1cccc([N+](=O)[O-])c1	10.7%
COc1ccc(NC(=O)NCCCCc2ccccc2)cc1	1.06%
O=C1OC(c2ccc(Cl)cc2)=C/C1=C/c1cccnc1	23.3%
Clc1ccc(CN2CCC(Cc3ccccc3)CC2)cc1	-40.9%
Cc1cc(Br)ccc1NC(=O)c1ccc(-n2cncn2)c([N+](=O)[O-])c1	12.3%
Cc1cccc(CSc2nc3c(cc2C#N)CN(C)CC3)c1	-71.2%
CC1=C/C(=N\NC(=O)c2ccc(O)cc2)CC1	20.8%
CCN(CC(=O)Nc1cccc(OC)c1)CC(=O)Nc1ccc(C)cc1Cl	-10.4%
Cc1csc2nc(CSc3nc4ccccc4o3)c(Br)n12	7.03%
CN1CCN(C(=O)CC2(CC(=O)O)CCCC2)CC1.Cl	-1.66%
CC(C)Sc1cc(N2CCOCC2)nc(-c2ccccc2)n1	2.76%
CCOC(=O)CC1(c2ccc(OC)c(OC)c2)C(=O)c2ccccc2C1=O	-1.97%
O=C1CCCN1CCCNc1ncnc2c1[nH]c1ccc(Cl)cc12	-29.4%
COc1cccc(CNC(=O)C2CCN(c3ncnc4c3nc3n4CCCCC3)CC2)c1	16.7%
COC(=O)C1=COC(C)C2CN3CCc4c([nH]c5ccccc45)C3CC12 (stereo not shown)	-34.3%
COc1ccc(CCC(=O)Nc2ccc(N3CCOCC3)cc2)cc1	-12.9%
COc1ccc(-c2coc3c(CN4CCCCC4C)c(O)ccc3c2=O)cc1 (stereo not shown)	-39.4%

Compound	hERG current change (%, negative = inhibition) at 10uM
O=C(C1CCN(c2nnc(-n3cccc3)s2)CC1)N1CCc2ccccc2C1	-60.3%
Cc1nn(-c2ccccc2)c(C)c1-c1cc(C(=O)N/N=C/c2cccnc2)[nH]n1	-18.7%
CCOC(=O)C1(CCc2ccccc2)CCN(C(=O)C2CCOCC2)CC1	-53.1%
Cc1ccc(NC(=O)COC(=O)c2cc(=O)c3ccccc3o2)cc1F	12.9%
COc1ccc(-c2cc(C)no2)cc1S(=O)(=O)NCC1CCN(Cc2cc(C)ccc2C)CC1	-72%
CCN1C(=O)N[C@@H](c2ccccc2)[C@H](C(=O)OC)[C@H]1C	-6.4%
Cc1nn(CC(=O)NCCN2CCCCC2C)c(=O)c2cc(-c3ccccc3)nn12 (stereo not shown)	-48.4%
O=[N+]([O-])c1ccc(N2CCN(c3ccc([N+](=O)[O-])cc3CO)CC2)c(CO)c1	-64.7%
OC1(c2ccc(Cl)cc2)CCN(Cc2c[nH]c3ccccc23)CC1	-63.7%
O=[N+]([O-])c1ccc(C[n+]2cc(-c3ccc(Cl)c(Cl)c3)n3c2CCCCC3)cc1.[Br-]	-15.7%
CC1CCCCC1NC(=O)CC1Oc2ccccc2NC1=O (stereo not shown)	0.244%
CCCCN(CC)Cc1c(C)[nH]c2c(ccc3ccccc32)c1=O	-74.3%
Cc1ccc(NC(=O)CSCC(=O)N2c3ccccc3CCc3ccccc32)cc1	7.66%
COc1ccc(OCC(=O)NCC(c2ccc(OC)cc2)N2CCCCC2)cc1 (stereo not shown)	-33.1%
CCN(CC)CCn1c2ccccc2c2cnc(N=CN(C)C)c(C#N)c21	-31.8%
CCOC(=O)c1c[nH]c2c(C)ccc(Cl)c2c1=O	20.9%
O=c1cc(CSc2nc(NCc3ccccc3)c3ccccc3n2)nc2ccc(Cl)cn12	-59.3%
Cc1cccc(C)c1NC(=O)COC(=O)c1ccc2c(c1)OCO2	-4.84%
CCOC(=O)CCCn1ncn2c(cc3occc32)c1=O	-0.3%
COc1cc(/C=N/NC(=O)C2CCN(CC(O)COCc3ccccc3)CC2)cc(OC)c1OC (stereo not shown)	-71.7%
